Where a name gives a salt, the structure may show the parent alone.
Assays:
Settings in all cases: 10 µM; exposure time 6 h
[1] = system: Danio rerio larvae (5 dpf); assay: difference in excitability vs DMSO (percentage points); higher = more excitable than DMSO
Outline: (§1)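 Wild-type 5 dpf zebrafish larvae in 96-well plates were given 100 µL egg water containing library compound at 10 µM final for 6 h. After 3 h of exposure, plates at 28.5 ℃ were photographed every 6 s during a 3-h programme of moving lines and 100 ms, 400Hz tones. Z-LaP Tracker (a DeepLabCut model) quantified each behaviour, averaged over 48 larvae per compound. Values are the compound mean minus the DMSO-vehicle control, in percentage points.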

[2] = system: Danio rerio larvae (5 dpf); assay: difference in startle response vs DMSO (percentage points); higher = stronger startle than DMSO
Outline: as §1

[3] = system: Danio rerio larvae (5 dpf); assay: difference in activity during first hour vs DMSO (percentage points); higher = more activity than DMSO
Outline: as §1

[4] = system: Danio rerio larvae (5 dpf); assay: difference in habituation to acoustic stimuli vs DMSO (percentage points); higher = more habituation than DMSO
Outline: as §1

[5] = system: Danio rerio larvae (5 dpf); assay: difference in combined optomotor response to red, green and blue moving lines vs DMSO (percentage points); higher = stronger optomotor response than DMSO
Outline: as §1

Structure (SMILES)	difference in excitability [1]	difference in startle response [2]	difference in activity during first hour [3]	difference in habituation to acoustic stimuli [4]	difference [5]
CC(C)(C)NC(=O)[C@@H]1CN(Cc2cccnc2)CCN1C[C@@H](O)C[C@@H](Cc1ccccc1)C(=O)N[C@H]1c2ccccc2C[C@H]1O [Indinavir (sulfate)]	-11.9	-2.27	1.38	11.2	-0.405
Cc1nc2n(c(=O)c1CCN1CCC(c3noc4cc(F)ccc34)CC1)CCCC2O (stereo not given) [Paliperidone]	15.4	0.117	18.6	0.732	5.58
Nc1ccn([C@@H]2O[C@H](CO)[C@@H](O)C2(F)F)c(=O)n1 [Gemcitabine]	-0.256	-0.373	-2.75	-1.87	2.24
CNC(=C[N+](=O)[O-])NCCSCc1csc(CN(C)C)n1 [Nizatidine]	-3.87	-1.69	7.71	2.96	2.72
Cc1cc(C2CCCCC2)n(O)c(=O)c1 [Ciclopirox]	3.8	-2.37	8.43	5.39	8.2
CC1(C)O[C@@H]2C[C@H]3[C@@H]4C[C@H](F)C5=CC(=O)C=C[C@]5(C)[C@H]4[C@@H](O)C[C@]3(C)[C@]2(C(=O)CO)O1 [Flunisolide]	4.3	-3.48	6.73	1.9	3.28
NCc1ccc(S(N)(=O)=O)cc1 [Mafenide]	3.79	7.01	4.01	0.954	0.998
OCCN1CCN(CCCN2c3ccccc3Sc3ccc(Cl)cc32)CC1 [Perphenazine]	18.9	-4.36	24	-10.2	2.99
CC(=O)NCCCS(=O)(=O)O [Acamprosate (calcium salt)]	5.62	1.29	-8.55	7.23	4.69
C[C@@H]1NC(=O)[C@@H](N)CNC(=O)[C@H](C2CCNC(=N)N2)NC(=O)/C(=C/NC(N)=O)NC(=O)[C@H](CNC(=O)CC(N)CCCN)NC1=O.N=C1NCC[C@H]([C@@H]2NC(=O)/C(=C/NC(N)=O)NC(=O)[C@H](CNC(=O)C[C@@H](N)CCCN)NC(=O)[C@H](CO)NC(=O)[C@@H](N)CNC2=O)N1 [Capreomycin (sulfate)]	19.5	3.05	-0.814	2.2	3.54
CCOC(=O)[C@H](CCc1ccccc1)N[C@@H](C)C(=O)N1Cc2cc(OC)c(OC)cc2C[C@H]1C(=O)O [Moexipril (hydrochloride)]	11.9	-4.62	7.71	2.63	-1.21
CC(C)NCC(O)COc1ccc(CC(N)=O)cc1 (racemic) [(±)-Atenolol]	3.98	-0.206	8.47	1.78	1.82
NC(=O)Cc1cccc(C(=O)c2ccccc2)c1N [Nepafenac]	9.24	1.72	-6.03	4.01	-4.77
C[C@@H]1CCN(C(=O)CC#N)C[C@@H]1N(C)c1ncnc2[nH]ccc12	-2.24	-4.49	-6.58	-6.59	6.98
CC(C)c1c(C(=O)Nc2ccccc2)c(-c2ccccc2)c(-c2ccc(F)cc2)n1CC[C@@H](O)C[C@@H](O)CC(=O)O [Atorvastatin (calcium salt hydrate)]	2	-0.915	-6.37	-0.794	-0.114
N#CC[C@H](C1CCCC1)n1cc(-c2ncnc3[nH]ccc23)cn1 [Ruxolitinib (phosphate)]	-1.61	4.35	6.14	-4.72	17.9
CC(=O)O[C@H]1CC[C@@]2(C)C(=CC[C@@H]3[C@@H]2CC[C@]2(C)C(c4cccnc4)=CC[C@@H]32)C1 [Abiraterone Acetate]	9.1	-1.78	-2.76	-1.15	2.44
FCOC(C(F)(F)F)C(F)(F)F [Sevoflurane]	-1.7	2.93	0.0224	4.17	-3.43
CN(C)CCC=C1c2ccccc2COc2ccccc21 [Doxepin (hydrochloride)]	9.9	-1.02	0.133	2.48	4.43
C[C@H](CCC(=O)O)[C@H]1CC[C@H]2[C@@H]3[C@H](O)C[C@@H]4C[C@H](O)CC[C@]4(C)[C@H]3C[C@H](O)[C@]12C [Cholic Acid]	-2.04	2.75	8.68	3.98	-1.08
CC[C@]1(O)C[C@H]2CN(CCc3c([nH]c4ccccc34)[C@@](C(=O)OC)(c3cc4c(cc3OC)N(C=O)[C@H]3[C@@](O)(C(=O)OC)[C@H](OC(C)=O)[C@]5(CC)C=CCN6CC[C@]43[C@@H]65)C2)C1 [Vincristine (sulfate)]	3.18	3.21	-4.31	-2.03	1.46
CCOC(=O)c1ccc(C#Cc2ccc3c(c2)C(C)(C)CCS3)nc1 [Tazarotene]	13.2	-9.42	54.2	-9.47	-15.1
OC[C@H]1O[C@@H](c2ccc(Cl)c(Cc3ccc(O[C@H]4CCOC4)cc3)c2)[C@H](O)[C@@H](O)[C@@H]1O [Empagliflozin]	2.31	-2.32	18.8	-5.57	4.06

Structure (SMILES)	difference in excitability [1]	difference in startle response [2]	difference in activity during first hour [3]	difference in habituation to acoustic stimuli [4]	difference [5]
COc1cccc2c1C(=O)c1c(O)c3c(c(O)c1C2=O)C[C@@](O)(C(=O)CO)C[C@@H]3O[C@H]1C[C@H](N)[C@H](O)[C@H](C)O1 [Doxorubicin (hydrochloride)]	6.65	3.55	-7.11	6.05	-4.42
CC#CC(=O)N1CCC[C@H]1c1nc(-c2ccc(C(=O)Nc3ccccn3)cc2)c2c(N)nccn12 [Acalabrutinib]	2.39	12.9	10.5	5	-2.56
COC(=O)[C@H]1[C@H]2C[C@@H]3c4[nH]c5cc(OC)ccc5c4CCN3C[C@H]2C[C@@H](OC(=O)c2cc(OC)c(OC)c(OC)c2)[C@@H]1OC [Reserpine]	24.6	-7.69	9.27	-7.61	-10.4
CC[C@H](C)[C@H](N)C1=N[C@H](C(=O)N[C@@H](CC(C)C)C(=O)N[C@H](CCC(=O)[O-])C(=O)N[C@H](C(=O)N[C@H]2CCCCNC(=O)[C@H](CC(N)=O)NC(=O)[C@@H](CC(=O)[O-])NC(=O)[C@H](Cc3cnc[nH]3)NC(=O)[C@@H](Cc3ccccc3)NC(=O)[C@H]([C@@H](C)CC)NC(=O)[C@@H](CCCN)NC2=O)[C@@H](C)CC)CS1.[Zn+2] [Bacitracin (zinc)]	20.6	-4.52	30.1	-11	-7.98
CCOCCn1c(N2CCCN(C)CC2)nc2ccccc21 [Emedastine (fumarate)]	5.25	8.02	5.05	0.658	-3.97
O=C1C(O)=C([C@H]2CC[C@H](c3ccc(Cl)cc3)CC2)C(=O)c2ccccc21 [Atovaquone]	-0.794	-0.517	-0.977	-6.16	-7.53
Cc1nc2n(c(=O)c1CCN1CCC(c3noc4cc(F)ccc34)CC1)CCCC2 [Risperidone]	14.4	5.09	7.15	4.04	-1.6
CN(C)CCOC(c1ccc(Cl)cc1)c1ccccn1 (stereo not given) [Carbinoxamine (maleate)]	8.33	3.19	-11.6	5.36	-7.17
Cc1cc(C)cc(OCC2CNC(=O)O2)c1 (stereo not given) [Metaxalone]	8.24	-0.153	0.609	5.03	10.1
NC(=O)N1c2ccccc2CC(=O)c2ccccc21 [Oxcarbazepine]	-3.21	8.33	10.1	0.525	8.73
COc1ccc2[nH]c([S+]([O-])Cc3ncc(C)c(OC)c3C)nc2c1 (stereo not given) [Omeprazole]	14.6	-0.657	-0.859	0.506	5.66
CCS(=O)(=O)CCn1c([N+](=O)[O-])cnc1C [Tinidazole]	0.787	3.72	7.24	0.838	7.16
CN(C)[C@@H]1C(O)=C(C(N)=O)C(=O)[C@@]2(O)C(O)=C3C(=O)c4c(O)ccc(Cl)c4[C@@H](O)[C@H]3C[C@@H]12 [Demeclocycline (hydrochloride)]	12.9	-2.29	4.59	7.81	2.94
CC/C(=C(\c1ccccc1)c1ccc(OCCN(C)C)cc1)c1ccccc1 [Tamoxifen (citrate)]	-1.02	-2.65	14.8	-2.18	-15.8
Cn1c(=O)c2nc[nH]c2n(C)c1=O [Theophylline]	4.49	5.34	8.14	4.58	-0.54
NC[C@@H]1O[C@@H](O[C@H]2[C@H](O)[C@@H](O[C@H]3O[C@H](CO)[C@@H](O)[C@H](N)[C@H]3O)[C@H](N)C[C@@H]2N)[C@@H](O)[C@H](O)[C@H]1O [Kanamycin A (sulfate)]	8.55	-4.02	4.22	3.45	4.39
CCCC(=O)O[C@]1(C(=O)COC(C)=O)CC[C@H]2[C@@H]3C[C@H](F)C4=CC(=O)C=C[C@]4(C)[C@@]3(F)[C@@H](O)C[C@@]21C [Difluprednate]	3.2	2.35	6.57	4.62	-1.11
CNC(=C[N+](=O)[O-])NCCSCc1ccc(CN(C)C)o1 [Ranitidine (hydrochloride)]	-1.03	4.48	11.1	0.164	7.87
NNC(=O)c1ccncc1 [Isoniazid]	6.63	4.93	12.7	-2.52	6.66
COc1ccc2c3c1O[C@H]1C[C@@H](O)C=C[C@@]31CCN(C)C2 [Galantamine]	1.36	-0.28	15.8	-3.53	4.1
Cn1c(=O)c2c(ncn2C)n(C)c1=O [Caffeine]	5.33	2.45	2.64	7.15	4.07
CC(C)(C)NC[C@H](O)COc1nsnc1N1CCOCC1 [Timolol (maleate)]	6.66	-3.72	0.276	-0.906	6.47
